Source: PubChem BioAssay
MOR-DOR inv ag-1: inverse agonists of MOR-DOR heterodimerization, primary screen, cell-based, luminescence; cell-based MOR-DOR heterodimer luminescence, inverse agonism; inhibition, % at 9.3 µM; AID 504357, 2011; hit rate 0.21% among 340,000; Mu-type opioid receptor (Homo sapiens) + Delta-type opioid receptor (Homo sapiens), …; in the data active = inhibition above about 22%, passing the limit was not always enough;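 note: 0% = cells with DMSO and 100% = wells without cells with DMSO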
OPRM1-OPRD1 ag: agonists of OPRM1-OPRD1 heterodimerization, primary screen, cell-based, luminescence; Mu-type opioid receptor (Homo sapiens) + Delta-type opioid receptor (Homo sapiens), …; hit rate 0.3% among 340,000; cells; activation, % at 9.3 µM; in the data active = activation above about 18%;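 note: 0% = vehicle-treated cells and 100% = reference agonist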
HTR5A ag: HTR5A agonists in luminescence cell assay, primary screen, counter-screen for OPRM1-OPRD1 heterodimer agonist project, full-deck HTS. 5-hydroxytryptamine receptor 5A (Homo sapiens), P47898. cell-based. activation, % at 9.3 µM. hit rate 0.61% among 340,000; in the data active = activation mostly above about 9.5%, no sharp cut-off; inactive = mostly below about 7.6%;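 note: 0% = cells with vehicle only and 100% = reference agonist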
Target sequence (P47898 whole entry, looked up): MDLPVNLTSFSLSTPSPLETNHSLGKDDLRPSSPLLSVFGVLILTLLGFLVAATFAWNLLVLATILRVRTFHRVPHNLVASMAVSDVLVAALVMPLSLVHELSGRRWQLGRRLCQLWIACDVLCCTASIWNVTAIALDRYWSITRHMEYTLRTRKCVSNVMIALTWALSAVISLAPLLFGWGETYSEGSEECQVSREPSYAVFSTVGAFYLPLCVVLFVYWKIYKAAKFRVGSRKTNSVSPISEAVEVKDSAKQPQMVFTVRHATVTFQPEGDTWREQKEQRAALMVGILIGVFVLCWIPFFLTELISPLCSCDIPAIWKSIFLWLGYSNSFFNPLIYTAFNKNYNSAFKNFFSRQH
HTR5A inv ag: HTR5A inverse agonists in luminescence cell assay, primary screen, counter-screen for OPRM1-OPRD1 heterodimer inverse agonist project, full-deck HTS; 5-hydroxytryptamine receptor 5A (Homo sapiens), P47898; hit rate 0.083% among 340,000; HTR5A cell line, inverse agonism; inhibition, % at 9.3 µM; in the data active = inhibition mostly above about 23%, no sharp cut-off; inactive = mostly below about 18%;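 note: 0% = cells with DMSO and 100% = no-cell wells with DMSO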
MOR-DOR inv ag-2: inverse agonists of MOR-DOR heterodimerization, counter-screen for HTR5A inverse agonist project, cell-based, luminescence; 190 tested, under 10 active; U2OS counter-screen cells, complementation luminescence; AID 504912, 2011; shares compounds with HTR5A inv ag; inhibition, % at 9.3 µM;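 note: 0% = cells with DMSO and 100% = wells without cells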
HTR5A inv confrm: HTR5A inverse agonists, retest of hits, confirmation, cell-based, luminescence | shares compounds with HTR5A inv ag | HTR5A-expressing cells, inverse agonism | inhibition, % at 9.3 µM | 190 tested, under 10 active | AID 504916, 2011;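 note: 0% = cells with DMSO and 100% = no cells with DMSO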
* marks the source's active call; other numbers are inactive results. The list is not random: actives were taken first. Their share in the collection is about 1.1%. Unless noted, the rule behind the calls is not given here.

Screening Cc1cc(O)c(NC(=S)NC(=O)c2ccc(-c3ccc(Cl)cc3)o2)cc1C returned MOR-DOR inv ag-1 23, OPRM1-OPRD1 ag -5, HTR5A ag -29, HTR5A inv ag 65*, MOR-DOR inv ag-2 -139 and HTR5A inv confrm -10.
O=C(OCc1nc2ccccc2s1)c1ccc(Br)o1 was read as MOR-DOR inv ag-1 -5, OPRM1-OPRD1 ag 1, HTR5A ag 0 and HTR5A inv ag -2.
For CN1C(=O)/C(=C/c2cc3c(cc2Br)OCO3)NC1=S the results were MOR-DOR inv ag-1 -8, OPRM1-OPRD1 ag 2, HTR5A ag -9, HTR5A inv ag 23*, MOR-DOR inv ag-2 inactive and HTR5A inv confrm -4.
`CCO[C@@H]1OC(C(=O)N2CCN(Cc3ccccc3)CC2)=C[C@H](c2ccc(Br)cc2)[C@H]1CCCO` gave MOR-DOR inv ag-1 12, OPRM1-OPRD1 ag -2, HTR5A ag -7, HTR5A inv ag 37*, MOR-DOR inv ag-2 18 and HTR5A inv confrm 3.
`CC(=O)Nc1ccc(CN2CCC(CO)(CCOc3ccccc3)CC2)cc1` gave MOR-DOR inv ag-1 -18, OPRM1-OPRD1 ag 4, HTR5A ag 2 and HTR5A inv ag -6.
Screening NC(CSC1(c2cccc3ccccc23)c2ccccc2-c2ccccc21)C(=O)O (configuration not stated) returned MOR-DOR inv ag-1 -19, OPRM1-OPRD1 ag 4, HTR5A ag 2 and HTR5A inv ag -6.
For COc1ccc(-n2c(Cc3cccn3C)nnc2SCC(=O)NC2CCCCC2)cc1 the results were MOR-DOR inv ag-1 14, OPRM1-OPRD1 ag -3, HTR5A ag -12, HTR5A inv ag 33*, MOR-DOR inv ag-2 -8 and HTR5A inv confrm 0.
O=C(N/N=C/c1ccco1)c1ccc(NC(=O)c2ccccc2Cl)cc1 was read as MOR-DOR inv ag-1 10, OPRM1-OPRD1 ag -2, HTR5A ag 1 and HTR5A inv ag -2.
Screening Cc1sc(NC(=O)CS(=O)(=O)c2ccccc2)c(C#N)c1C returned MOR-DOR inv ag-1 5, OPRM1-OPRD1 ag -1, HTR5A ag -16, HTR5A inv ag 41*, MOR-DOR inv ag-2 -15 and HTR5A inv confrm -8.
Screening O=c1n(-c2ccccc2)c(=O)n2n1CCCC2 returned MOR-DOR inv ag-1 12, OPRM1-OPRD1 ag -2, HTR5A ag 5 and HTR5A inv ag -5.
`CN(C)c1ccc2nc3c(=O)[nH]c(=O)nc-3n(CC(O)C(O)C(O)CO)c2c1` (configuration not stated) gave MOR-DOR inv ag-1 29, OPRM1-OPRD1 ag -6, HTR5A ag -9, HTR5A inv ag 33*, MOR-DOR inv ag-2 18 and HTR5A inv confrm 85*.
CNc1c(C(=O)O)ccc2c1C(=O)c1ccccc1C2=O was read as MOR-DOR inv ag-1 12, OPRM1-OPRD1 ag -2, HTR5A ag -9, HTR5A inv ag 36*, MOR-DOR inv ag-2 -193 and HTR5A inv confrm -20.
COCCN(C(=O)COC(=O)CCSc1ccc(F)cc1)c1c(N)n(Cc2ccccc2)c(=O)[nH]c1=O was read as MOR-DOR inv ag-1 0, OPRM1-OPRD1 ag 0, HTR5A ag 9 and HTR5A inv ag -28.
O=[N+]([O-])c1ccc(/C=N/Nc2ccc3ccccc3c2)o1 was read as MOR-DOR inv ag-1 -51, OPRM1-OPRD1 ag 7, HTR5A ag -11, HTR5A inv ag 28*, MOR-DOR inv ag-2 -71 and HTR5A inv confrm 18.
For CCOC(=O)c1sc(NNC(=O)c2ccc(C)cc2)nc1C the results were MOR-DOR inv ag-1 2, OPRM1-OPRD1 ag 0, HTR5A ag 0 and HTR5A inv ag -16.
`O=C(/C=C/c1ccc(F)cc1)NC(=S)NNC(=O)[C@H]1C[C@@H]1c1ccccc1` gave MOR-DOR inv ag-1 20, OPRM1-OPRD1 ag -4, HTR5A ag -12, HTR5A inv ag 48*, MOR-DOR inv ag-2 -40 and HTR5A inv confrm -56.
Screening COc1ccc(OC)c(NC(=O)COC(=O)CC2CCCCC2)c1 returned MOR-DOR inv ag-1 -6, OPRM1-OPRD1 ag 1, HTR5A ag 0 and HTR5A inv ag 1.
O=[N+]([O-])c1cc(/C=N/N/C(=N/c2ccccn2)c2ccccn2)ccc1O was read as MOR-DOR inv ag-1 12, OPRM1-OPRD1 ag -2, HTR5A ag -9, HTR5A inv ag 24*, MOR-DOR inv ag-2 27 and HTR5A inv confrm -37.
For O=C(c1cccs1)c1no[n+]([O-])c1C(=O)c1cccs1 the results were MOR-DOR inv ag-1 -2, OPRM1-OPRD1 ag 0, HTR5A ag 3 and HTR5A inv ag -9.
O=C(NC1CCCC1)C(c1ccncc1)N(C(=O)Cn1nnc(-c2ccccc2F)n1)c1cccc(F)c1 (configuration not stated) was read as MOR-DOR inv ag-1 -16, OPRM1-OPRD1 ag 2, HTR5A ag 3 and HTR5A inv ag -8.
Screening COc1ccc(/C=C/C(=O)NC(=S)NNC(=O)c2c(-c3ccccc3)noc2C)cc1 returned MOR-DOR inv ag-1 28, OPRM1-OPRD1 ag -5, HTR5A ag -12, HTR5A inv ag 49*, MOR-DOR inv ag-2 -3 and HTR5A inv confrm -1.
Screening CCN(C(=O)c1cnc(OC)cc1C(F)(F)F)c1ccc(Cl)cc1Cl returned MOR-DOR inv ag-1 5, OPRM1-OPRD1 ag -1, HTR5A ag 1 and HTR5A inv ag 28.
CCc1noc(C)c1C(=O)NNC(=O)c1ccc(N(CC)CC)cc1 was read as MOR-DOR inv ag-1 25, OPRM1-OPRD1 ag -7, HTR5A ag 4 and HTR5A inv ag -10.
`O=C(NC1CCCC1)C1CC(O)CN1C(=O)Nc1ccccc1` (configuration not stated) gave MOR-DOR inv ag-1 1, OPRM1-OPRD1 ag 0, HTR5A ag 3 and HTR5A inv ag 2.
CCN(CC(=O)Nc1ccc2c(c1)OCCO2)C(=O)c1cc(Cl)nc2ccccc12 was read as MOR-DOR inv ag-1 14, OPRM1-OPRD1 ag -4, HTR5A ag -14, HTR5A inv ag 33*, MOR-DOR inv ag-2 -32 and HTR5A inv confrm -7.
`Cn1c(N=Nc2ccc(N3CCOCC3)cc2)[n+](C)c2ccccc21` gave MOR-DOR inv ag-1 14, OPRM1-OPRD1 ag -3, HTR5A ag -14, HTR5A inv ag 37*, MOR-DOR inv ag-2 -76 and HTR5A inv confrm -36.
For COc1cccc(C(=O)Nc2ccc(N3CCN(C(=O)c4cccs4)CC3)cc2)c1 the results were MOR-DOR inv ag-1 4, OPRM1-OPRD1 ag -1, HTR5A ag -14, HTR5A inv ag 33*, MOR-DOR inv ag-2 inactive and HTR5A inv confrm -13.
